# Data taken from PubChem BioAssay (NCI).
# The panel holds about 83,000 compounds, 20% with a hit somewhere; the sample as a whole holds those more often.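 Assay: single dose, 48 h. Readout: percent growth (0 = no net growth; negative = cell death). Active: <10.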 Unmarked numbers belong to inactive results. Active and inactive are the calls of the source.
# Legend:
# Experiment in all cases: NCI-60 one-dose screen, 48 h (100 = growth as untreated, 0 = no growth, -100 = all killed)
# Conditions in all cases: 10 µM unless noted
# [1] = system: NCI-H23 lung
# [2] = system: NCI-H226 lung
# [3] = system: NCI-H322M lung
# [4] = system: HOP-62 NSCLC
# [5] = system: NCI-H460 lung
# [6] = system: HOP-92 NSCLC
# [7] = system: NCI-H522 lung
# [8] = system: A549/ATCC NSCLC
# [9] = system: 786-0 renal
# [10] = system: COLO 205 colon
# [11] = system: DU-145 prostate
# [12] = system: K-562 leukemia
# [13] = system: MALME-3M melanoma
# [14] = system: MDA-MB-231 breast
# [15] = system: RXF 393 renal
# [16] = system: SF-268 CNS
# [17] = system: SF-295 CNS
# [18] = system: SF-539 CNS
# [19] = system: UACC-257 melanoma
# [20] = system: M14 melanoma
Structure (SMILES),growth [1] [%],growth [2],growth [3] [%],growth [4],growth [5],growth [6],growth [7],growth [8],growth [9],growth [10],growth [11],growth [12],growth [13] [%],growth [14],growth [15],growth [16] [%],growth [17],growth [18],growth [19] [%],growth [20]
O=C1/C(=C/c2cccc3cnccc23)Cc2cc(F)ccc21,87.7,73.8%,93.9,65.1%,95.9%,75.3%,78.4%,98.7%,97.4%,81.8%,104%,96.1%,97.9,93.4%,112%,98.8,88.4%,94.1%,113,87.7%
COC(OC)C1(c2ccccc2)NC(=O)NC1=O (stereo not given),112,113%,108,103%,115%,104%,79.8%,95.9%,108%,119%,120%,112%,112,112%,116%,119,121%,114%,104,108%
CC(=O)Cc1cccnc1,96.5,95.4%,102,108%,105%,102%,96.3%,101%,103%,115%,110%,86.7%,103,99.9%,103%,104,99.2%,102%,96.8,101%
COC1OCC(OS(=O)(=O)c2ccc(C)cc2)C(OC(=O)c2ccccc2)C1OC(=O)c1ccccc1 (stereo not given),68.4,68.4%,76.6,42.2%,17.4%,62.2%,19%,48.7%,42.1%,36.4%,66.6%,37.8%,37.3,57.2%,49.6%,62.4,30%,39.2%,71,34.3%
O=C(CSc1nnc(-c2ccc(Cl)cc2)o1)Nc1ccc(C(=O)/C=C/c2ccccc2)cc1,93.3,107%,90.5,107%,97.7%,106%,86.7%,96%,97.8%,116%,101%,99.3%,106,99.1%,112%,103,105%,106%,101,96%
CS(=O)(=O)Nc1cccc(-c2ccc3ncnc(Nc4cncc(Cl)c4)c3c2)c1,47.1,52.5%,19.9,40.5%,44.9%,11.2%,28.1%,30.5%,10.1%,5.27% (active),38.6%,16.9%,40.3,1.39% (active),19.8%,42.4,-17.7% (active),2.94% (active),49.7,16.8%
Cc1ncc(CO)c(C(=O)O)c1O,98.6,102%,80.9,104%,105%,106%,79.8%,110%,97.5%,112%,102%,93%,95.9,103%,106%,94.4,100%,96.6%,107,93.7%
Cc1c(Cl)ccc2c(C(=O)Cl)cc(-c3ccccc3)nc12,98.8,90.8%,103,85.4%,98.2%,93.5%,95.1%,92.9%,97.1%,111%,101%,97.1%,104,97%,110%,102,94.7%,100%,87.9,98.1%
CN1CCN(Cn2nc(-c3cc(Cl)cc(Cl)c3Cl)n(/N=C/c3ccc(Cl)cc3)c2=S)CC1,92.5,104%,67.6,95%,106%,43.7%,91.1%,94%,89.1%,118%,102%,73.9%,101,83.8%,89.6%,117,102%,108%,93.6,96%
COC(=O)Nc1nc2ccc(Sc3ccccc3)cc2[nH]1,32.7,19.9%,55.4,29.4%,6.37% (active),54.2%,13.4%,13.4%,33.7%,-14.7% (active),17.5%,5.33% (active),41.9,45.6%,15%,37.8,-16.1% (active),0.846% (active),52.1,8.93% (active)
CN1CCN(CC(=O)N(C)c2ccc(N=C(c3ccccc3)c3c(O)[nH]c4ccc(C#N)cc34)cc2)CC1,35.5,43.2%,37.7,39.7%,21.2%,63.8%,45.3%,19.6%,32.4%,0.511% (active),32.8%,11%,35.5,42.5%,3.21% (active),32,18.2%,-20.2% (active),78.5,30.7%
CCOC(=O)n1cnc2c(Cl)ncnc21,245,113%,109,136%,108%,95.1%,108%,103%,159%,98.9%,106%,106%,113,101%,104%,111,101%,93.6%,86.4,101%
c1ccc(CNCCN(CCNCc2ccccn2)Cc2ccc3ccccc3c2)nc1,21.5,-17.9% (active),12.2,-17.4% (active),-7.2% (active),-7.66% (active),14.1%,-14.5% (active),-46.4% (active),-5.97% (active),13.7%,-0.99% (active),24.6,4.02% (active),45.1%,19,-35.6% (active),-34.8% (active),31.7,-49.4% (active)
Nc1nc(=S)ss1,98.7,103%,100,97.3%,110%,98.7%,94.2%,97.5%,107%,112%,116%,98.1%,111,112%,101%,108,102%,111%,90.2,101%
CC(=O)c1ccc2c(c1)C1C=CCC1[C@H](c1cc3c(cc1Br)OCO3)N2 (stereo not given in full),27.1,22.1%,64.8,32.1%,7.92% (active),16%,-10.7% (active),23.4%,10.9%,-14% (active),-17% (active),4.19% (active),49.7,16.9%,-12.4% (active),40.6,-36.7% (active),-12.1% (active),75,-7.21% (active)
COc1ccc(Cl)cc1NC(=O)c1cc2c(n1C)-c1nc(NC(=O)C(C)C)sc1CC2,89.4,61.3%,99.1,85.7%,94%,91%,49.9%,71.5%,88.1%,96.8%,83.5%,79.8%,99.3,30.5%,101%,71.2,92.5%,-27.9% (active),88,84.8%
